Measured values published in PubChem BioAssay (Tox21).
Unmarked numbers belong to inactive results. The source made the active and inactive calls. Unless noted, calls come from the whole dose curve.

These molecules were tested on thyroid hormone receptor (rat, GH3 cells) (assay: qHTS assay to identify small molecule agonists of the thyroid receptor (TR) signaling pathway (AID 743066)). Settings: GH3.TRE-Luc cells, TR agonist luciferase, 24 h; series mostly up to 83.9 µM; activation: at the top concentration.
% is set by controls: 0 for no effect and ±100 for the full control effect.

Structure (SMILES) | activation | Potency
CCCCCCCCCCCCCCC1CO1 (centres undefined) | 1.91% | –
O=C(C(=O)c1ccc(Br)cc1)c1ccc(Br)cc1 | 0.0031% [at 39.4 µM] | –
C=C(C)C(=O)OCCN(C)C | 1.27% [at 95.2 µM] | –
CC(=O)N(O)CCCCCNC(=O)CCC(=O)N(O)CCCCCNC(=O)CCC(=O)N(O)CCCCCN | 0.929% [at 39.4 µM] | –
Nc1nc(N)c2nc(CNc3ccc(C(=O)N[C@@H](CCC(=O)O)C(=O)O)cc3)cnc2n1 | – | inactive
O=C(NN1CCCC1)NS(=O)(=O)c1ccc(Cl)cc1 | 0.449% | –
N[C@H]1C(O)O[C@H](CO)[C@H](O)[C@@H]1O (some centres undefined) | -0.0933% | –
C=CC[N+]1([C@H]2C[C@H]3[C@@H]4CC[C@H]5C[C@H](OC(C)=O)[C@@H](N6CCCCC6)C[C@]5(C)[C@H]4CC[C@]3(C)[C@H]2OC(=O)CC)CCCCC1 | 0.021% | –
OCC1CC2CC1C1CCC(CO)C21 (centres undefined) | -1.07% | –
Cn1c(=O)c2c(ncn2CC(O)CO)n(C)c1=O (centres undefined) | -0.731% [at 39.4 µM] | –
CCOC(=O)CC(=O)c1cc(F)c(Cl)nc1Cl | -2.85% [at 95.2 µM] | –
O=C(O)COC(=O)Cc1ccccc1Nc1c(Cl)cccc1Cl | -2.63% [at 39.4 µM] | –
CCCCCCCCCCCCCCCBr | -0.449% | –
N#CCc1cccc(C(F)(F)F)c1 | 0.266% | –
CCCCOC(O)CC (centres undefined) | 0.403% | –
C[C@H](CCC(=O)O)[C@H]1CC[C@H]2[C@@H]3[C@H](O)C[C@@H]4C[C@H](O)CC[C@]4(C)[C@H]3CC[C@]12C | – | inactive
CC[C@H](C)[C@H](N)C(=O)O | 1.88% | –
CCCCCCc1ccc(N)cc1 | -5.01% | –
CC(C)NCC(O)COc1ccc(CC(N)=O)cc1 (centres undefined) | -1.18% | –

Structure (SMILES) | activation | Potency
COCCOCCOCCOCCOC | 0.105% | –
C=C(C)C(=O)OC(C)C | -0.132% | –
N#CCCNCCC#N | 1.16% [at 95.2 µM] | –
NCCCOCCOCCOCCCN | -0.648% | –
CC(=O)NCCCS(=O)(=O)O | – | inactive
Cc1ccc(C(N)=O)cc1N | 0.83% | –
O=C(O)C1CCC(C(=O)O)CC1 (centres undefined) | 7.85% | –
Cc1ccccc1N=Nc1ccc(N=Nc2c(O)ccc3ccccc23)c(C)c1 | 1.68% | –
CCOC(=S)SSC(=S)OCC | – | inactive
ClC(Cl)(Cl)c1ccc(C(Cl)(Cl)Cl)cc1 | -4.87% | –
CCCCCCCCCO | 0.589% | –
CN(C)CCCOc1nn(Cc2ccccc2)c2ccccc12 | -5.78% [at 39.4 µM] | –
CCOC(=O)CC(C)C | 1.07% | –
FC(F)(F)C(F)(F)C(F)(F)C(F)(F)C(F)(F)C(F)(F)CCI | 1.77% | –
CC(C(=O)O)c1ccc(-c2ccccc2)c(F)c1 (centres undefined) | – | inactive
CCCc1ccccc1 | 2.88% | –
Cc1ncsc1CCO | 0.404% | –
N=C(N=C(N)N)N1CCOCC1 | 0.026% [at 39.4 µM] | –

These molecules were tested against Estrogen receptor (Homo sapiens) (UniProt P03372) (assay: qHTS assay to identify small molecule antagonists of the estrogen receptor alpha (ER-alpha) signaling pathway (AID 743069; active = well fitted curve in the direction sought with a large enough effect in the signal ratio in the repeat runs, not every such curve was filed as active; inconclusive = weak or mixed curves, or effect the other way; inactive = no such curve, though single readings can be large or run the other way; the % refers to the signal ratio; note: potency is the fitted concentration of half-maximal effect)). Settings: HEK293 ER-alpha-UAS-bla, beta-lactamase ratio, antagonist mode; series mostly up to 69.4 µM; activity, negative = inhibition: at the top concentration.
Procedure, shortened: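 HEK293 ER-alpha-UAS-bla GripTite cells, held overnight in 2% charcoal-stripped FBS, 5,000 cells/well, preincubated 4 h, then compound plus 17beta-estradiol for 18 h at 37C. Beta-lactamase read by LiveBLAzer B/G FRET substrate, 2 h at room temperature.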

Estrogen receptor (Homo sapiens), sequence (P03372 whole entry, looked up): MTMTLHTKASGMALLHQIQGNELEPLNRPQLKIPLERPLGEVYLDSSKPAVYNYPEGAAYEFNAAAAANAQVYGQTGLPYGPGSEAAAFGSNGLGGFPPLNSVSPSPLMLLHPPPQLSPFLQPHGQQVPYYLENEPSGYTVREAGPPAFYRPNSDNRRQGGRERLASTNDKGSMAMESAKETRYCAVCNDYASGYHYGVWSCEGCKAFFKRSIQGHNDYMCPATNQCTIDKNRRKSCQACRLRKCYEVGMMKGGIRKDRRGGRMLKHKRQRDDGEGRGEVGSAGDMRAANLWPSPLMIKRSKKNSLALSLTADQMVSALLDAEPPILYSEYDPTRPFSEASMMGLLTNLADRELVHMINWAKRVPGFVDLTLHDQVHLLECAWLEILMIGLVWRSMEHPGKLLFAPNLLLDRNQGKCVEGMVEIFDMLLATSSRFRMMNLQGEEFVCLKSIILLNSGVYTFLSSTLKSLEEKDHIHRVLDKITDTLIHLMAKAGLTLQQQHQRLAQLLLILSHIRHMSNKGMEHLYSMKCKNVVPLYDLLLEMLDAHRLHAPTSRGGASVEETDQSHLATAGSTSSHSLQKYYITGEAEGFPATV

Structure (SMILES) | activity, negative = inhibition | Potency
CCCCCCCCCCCCCCC1CO1 (centres undefined) | -12.4% | –
O=C(C(=O)c1ccc(Br)cc1)c1ccc(Br)cc1 | -2.37% [at 32.6 µM] | –
C=C(C)C(=O)OCCN(C)C | -24.8% [at 79.1 µM] | –
CC(=O)N(O)CCCCCNC(=O)CCC(=O)N(O)CCCCCNC(=O)CCC(=O)N(O)CCCCCN | -8.97% [at 32.6 µM] | –
Nc1nc(N)c2nc(CNc3ccc(C(=O)N[C@@H](CCC(=O)O)C(=O)O)cc3)cnc2n1 | – | inactive
O=C(NN1CCCC1)NS(=O)(=O)c1ccc(Cl)cc1 | -10.2% | –
N[C@H]1C(O)O[C@H](CO)[C@H](O)[C@@H]1O (some centres undefined) | 6.63% | –
C=CC[N+]1([C@H]2C[C@H]3[C@@H]4CC[C@H]5C[C@H](OC(C)=O)[C@@H](N6CCCCC6)C[C@]5(C)[C@H]4CC[C@]3(C)[C@H]2OC(=O)CC)CCCCC1 | 4.34% | –
OCC1CC2CC1C1CCC(CO)C21 (centres undefined) | 13.1% | –
Cn1c(=O)c2c(ncn2CC(O)CO)n(C)c1=O (centres undefined) | -2.21% [at 32.6 µM] | –
CCOC(=O)CC(=O)c1cc(F)c(Cl)nc1Cl | -4.69% [at 79.1 µM] | –
O=C(O)COC(=O)Cc1ccccc1Nc1c(Cl)cccc1Cl | -2.7% [at 32.6 µM] | –
CCCCCCCCCCCCCCCBr | -7.76% | –
N#CCc1cccc(C(F)(F)F)c1 | 15.5% | –
CCCCOC(O)CC (centres undefined) | -4.86% | –
C[C@H](CCC(=O)O)[C@H]1CC[C@H]2[C@@H]3[C@H](O)C[C@@H]4C[C@H](O)CC[C@]4(C)[C@H]3CC[C@]12C | 8.54% [at 32.6 µM] | –
CC[C@H](C)[C@H](N)C(=O)O | 9.18% | –
CCCCCCc1ccc(N)cc1 | – | 15.5 µM [inconclusive] (active)
CC(C)NCC(O)COc1ccc(CC(N)=O)cc1 (centres undefined) | -15.4% | –

Structure (SMILES) | activity, negative = inhibition | Potency
COCCOCCOCCOCCOC | 6.21% | –
C=C(C)C(=O)OC(C)C | -7.96% | –
N#CCCNCCC#N | 6.6% [at 79.1 µM] | –
NCCCOCCOCCOCCCN | 8.02% | –
CC(=O)NCCCS(=O)(=O)O | – | inactive
Cc1ccc(C(N)=O)cc1N | 13.6% | –
O=C(O)C1CCC(C(=O)O)CC1 (centres undefined) | -19.7% | –
Cc1ccccc1N=Nc1ccc(N=Nc2c(O)ccc3ccccc23)c(C)c1 | 18.7% | –
CCOC(=S)SSC(=S)OCC | – | inactive
ClC(Cl)(Cl)c1ccc(C(Cl)(Cl)Cl)cc1 | -6.59% | –
CCCCCCCCCO | 8.86% | –
CN(C)CCCOc1nn(Cc2ccccc2)c2ccccc12 | -5.83% [at 32.6 µM] | –
CCOC(=O)CC(C)C | 17.5% | –
FC(F)(F)C(F)(F)C(F)(F)C(F)(F)C(F)(F)C(F)(F)CCI | -20.2% | –
CC(C(=O)O)c1ccc(-c2ccccc2)c(F)c1 (centres undefined) | – | inactive
CCCc1ccccc1 | 8.63% | –
Cc1ncsc1CCO | 3.7% | –
N=C(N=C(N)N)N1CCOCC1 | -5.54% [at 32.6 µM] | –
